# Compounds without any hit were thinned out: in the full panel of roughly 79,000, 15% have a hit. Unmarked numbers belong to inactive results. Calls of active or inactive are those of the source. Cut-off read from the data, not from the text of the source: active = growth inhibition above about 70%; inactive = the rest.
# Tests used:
# [1] = NCI Yeast Anticancer Drug Screen. Data for the rad52 strain (AID 147);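 note: 0% = growth of vehicle-treated control cultures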; details: S. cerevisiae rad52 mutant growth inhibition, stronger effect = higher value
# Procedure, shortened: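 Read-out: growth inhibition versus vehicle-treated controls. Cells were a DNA repair-deficient yeast strain treated with compounds.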
# [2] = NCI Yeast Anticancer Drug Screen. Data for the wt1 strain (AID 149);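 note: 0% = growth of vehicle-treated wt1 cultures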; details: S. cerevisiae wt1 strain (SPY 50644) growth inhibition, stronger effect = higher value
# Procedure, shortened: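 wt1 yeast, compound-treated; % growth inhibition vs vehicle control.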
# [3] = NCI Yeast Anticancer Drug Screen. Data for the rad50EPP+ strain (AID 151);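 note: 0% = growth of vehicle-treated control cultures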; details: S. cerevisiae rad50 mutant strain, stronger effect = higher value
# Procedure, shortened: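 Growth inhibition read against vehicle controls in rad50EPP+ yeast, a strain altered in DNA damage repair, after compound exposure.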
# [4] = NCI Yeast Anticancer Drug Screen. Data for the mgt1 strain (AID 153); details: S. cerevisiae mgt1 mutant growth inhibition, stronger effect = higher value
# Procedure, shortened: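 mgt1 yeast grown with test compound; read-out is growth inhibition versus vehicle-treated cultures.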
# [5] = NCI Yeast Anticancer Drug Screen. Data for the rad50 strain (AID 155);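 note: 0% = growth of vehicle-only cultures of the same strain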; details: S. cerevisiae rad50 strain growth inhibition, stronger effect = higher value
# Procedure, shortened: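 Genetically altered yeast (DNA repair pathway); compound treatment; growth inhibition vs vehicle ctrl.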
# [6] = NCI Yeast Anticancer Drug Screen. Data for the mec2-1 strain (AID 157); details: S. cerevisiae mec2-1 strain, stronger effect = higher value
# Procedure, shortened: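 Yeast mec2-1 mutant treated with compound. Readout: growth inhibition vs vehicle controls.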
# [7] = NCI Yeast Anticancer Drug Screen. Data for the rad14 strain (AID 159);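 note: 0% = growth of vehicle-treated control cultures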; details: S. cerevisiae rad14 strain growth inhibition, stronger effect = higher value
# Procedure, shortened: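 Test compounds were applied to a repair-deficient yeast strain. Its growth was then compared with that of cultures given vehicle alone, and inhibition was expressed relative to those controls.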
# [8] = NCI Yeast Anticancer Drug Screen. Data for the sgs1 mgt1 strain (AID 161);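 note: 0% = growth of cultures given vehicle only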; details: S. cerevisiae sgs1 mgt1 strain, stronger effect = higher value
# Procedure, shortened: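 Mutant yeast exposed to compound; growth scored against vehicle-only wells.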
# [9] = NCI Yeast Anticancer Drug Screen. Data for the CLN2oe strain (AID 163);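 note: 0% = growth of vehicle-only control cultures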; details: S. cerevisiae CLN2oe strain, stronger effect = higher value
# Procedure, shortened: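 Read-out: yeast growth inhibition, expressed relative to vehicle-only controls. The strain bears an engineered cell-cycle alteration.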
# [10] = NCI Yeast Anticancer Drug Screen. Data for the cln2 rad14 strain (AID 165);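 note: 0% = growth equal to vehicle treated cultures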; details: S. cerevisiae cln2 rad14 strain, stronger effect = higher value
# Procedure, shortened: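 cln2 rad14 yeast strain; compound exposure; growth inhibition read vs vehicle controls.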
# [11] = NCI Yeast Anticancer Drug Screen. Data for the bub3 strain (AID 167); details: S. cerevisiae bub3 mutant strain, stronger effect = higher value
# Procedure, shortened: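 Yeast carrying a defined mutation is treated with each compound, and growth is compared with that of vehicle-exposed cells to give inhibition.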
# [12] = NCI Yeast Anticancer Drug Screen. Data for the wt2 strain (AID 169);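 note: 0% = growth of vehicle-treated yeast cultures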; details: S. cerevisiae wt2 strain growth inhibition, stronger effect = higher value
# Procedure, shortened: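 Read-out: growth inhibition versus vehicle-treated control cultures after compound exposure of the yeast strain.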
# [13] = NCI Yeast Anticancer Drug Screen. Data for the mlh1 strain (AID 171);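 note: 0% = growth of vehicle-treated control cultures of the same strain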; details: S. cerevisiae mlh1 strain growth inhibition, stronger effect = higher value
# Procedure, shortened: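 Read-out: growth inhibition versus vehicle controls. Strain: engineered yeast with a defined DNA repair or cell cycle defect, compound-treated.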
# [14] = NCI Yeast Anticancer Drug Screen. Data for the sgs1 strain (AID 173);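 note: 0% = growth of vehicle-only control cultures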; details: S. cerevisiae sgs1 mutant, stronger effect = higher value
# Procedure, shortened: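 Read-out: yeast growth inhibition relative to vehicle controls, following compound exposure of a strain with a defined DNA repair/cell cycle alteration.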
# [15] = NCI Yeast Anticancer Drug Screen. Data for the mlh1 rad18 strain (AID 175); details: S. cerevisiae mlh1 rad18 strain growth inhibition, stronger effect = higher value
# Procedure, shortened: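 Yeast w/ defined DNA-repair lesions; compound exposure; growth vs vehicle controls → % inhibition.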
# [16] = NCI Yeast Anticancer Drug Screen. Data for the rad18 strain (AID 177); details: S. cerevisiae rad18 mutant growth inhibition, stronger effect = higher value
# Procedure, shortened: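 Readout: growth inhibition vs vehicle controls. Cells: genetically altered yeast strain, DNA repair defect.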
# [17] = at 5.0 µM (retest, dose inferred, filed as 0.5)
# [18] = at 50.0 µM (retest, dose inferred, filed as 5.0)
smiles,measurement,setting,value
Clc1c(Cl)c(Cl)c2n[nH]nc2c1Cl,growth inhibition,[1]; at 1.2 µM,-30%
same,growth inhibition,[1]; at 3.7 µM,-11%
same,growth inhibition,[1]; at 11.0 µM,-20%
same,growth inhibition,[1]; at 33.0 µM,-12%
same,growth inhibition,[1]; at 100.0 µM,65%
same,growth inhibition,[2]; at 1.2 µM,-23%
same,growth inhibition,[2]; at 3.7 µM,-16%
same,growth inhibition,[2]; at 11.0 µM,-9%
same,growth inhibition,[2]; at 33.0 µM,14%
same,growth inhibition,[2]; at 100.0 µM,87% (active)
same,growth inhibition,[3]; at 1.2 µM,-62%
same,growth inhibition,[3]; at 3.7 µM,-51%
same,growth inhibition,[3]; at 11.0 µM,-28%
same,growth inhibition,[3]; at 33.0 µM,18%
same,growth inhibition,[3]; at 100.0 µM,20%
same,growth inhibition,[4]; at 1.2 µM,-23%
same,growth inhibition,[4]; at 3.7 µM,-12%
same,growth inhibition,[4]; at 11.0 µM,-5%
same,growth inhibition,[4]; at 33.0 µM,6%
same,growth inhibition,[4]; at 100.0 µM,86% (active)
same,growth inhibition,[5]; at 1.2 µM,-13%
same,growth inhibition,[5]; at 3.7 µM,-21%
same,growth inhibition,[5]; [17],100% (active)
same,growth inhibition,[5]; at 11.0 µM,-9%
same,growth inhibition,[5]; at 33.0 µM,14%
same,growth inhibition,[5]; [18],100% (active)
same,growth inhibition,[5]; at 50.0 µM,60.1%
same,growth inhibition,[5]; at 100.0 µM,75% (active)
same,growth inhibition,[6]; at 1.2 µM,-6%
same,growth inhibition,[6]; at 3.7 µM,-20%
same,growth inhibition,[6]; [17],100% (active)
same,growth inhibition,[6]; at 11.0 µM,-21%
same,growth inhibition,[6]; at 33.0 µM,9%
same,growth inhibition,[6]; [18],100% (active)
same,growth inhibition,[6]; at 50.0 µM,54.8%
same,growth inhibition,[6]; at 100.0 µM,82% (active)
same,growth inhibition,[7]; at 1.2 µM,-9%
same,growth inhibition,[7]; at 3.7 µM,-19%
same,growth inhibition,[7]; at 11.0 µM,-9%
same,growth inhibition,[7]; at 33.0 µM,11%
same,growth inhibition,[7]; at 100.0 µM,94% (active)
same,growth inhibition,[8]; [17],-17%
same,growth inhibition,[8]; [18],78% (active)
same,growth inhibition,[9]; at 1.2 µM,-7%
same,growth inhibition,[9]; at 3.7 µM,-10%
same,growth inhibition,[9]; at 11.0 µM,1%
same,growth inhibition,[9]; at 33.0 µM,21%
same,growth inhibition,[9]; at 100.0 µM,76% (active)
same,growth inhibition,[10]; [17],57%
same,growth inhibition,[10]; [18],57%
same,growth inhibition,[11]; at 1.2 µM,-21%
same,growth inhibition,[11]; at 3.7 µM,-18%
same,growth inhibition,[11]; [17],-11%
same,growth inhibition,[11]; at 11.0 µM,-10%
same,growth inhibition,[11]; at 33.0 µM,15%
same,growth inhibition,[11]; [18],73% (active)
same,growth inhibition,[11]; at 100.0 µM,87% (active)
same,growth inhibition,[12]; at 1.2 µM,-24%
same,growth inhibition,[12]; at 3.7 µM,-18%
same,growth inhibition,[12]; at 11.0 µM,-7%
same,growth inhibition,[12]; at 33.0 µM,-3%
same,growth inhibition,[12]; at 100.0 µM,94% (active)
same,growth inhibition,[13]; at 1.2 µM,-59%
same,growth inhibition,[13]; at 3.7 µM,-52%
same,growth inhibition,[13]; at 11.0 µM,-33%
same,growth inhibition,[13]; at 33.0 µM,14%
same,growth inhibition,[13]; at 100.0 µM,75% (active)
same,growth inhibition,[14]; at 1.2 µM,-40%
same,growth inhibition,[14]; at 3.7 µM,-26%
same,growth inhibition,[14]; at 11.0 µM,-12%
same,growth inhibition,[14]; at 33.0 µM,30%
same,growth inhibition,[14]; at 100.0 µM,91% (active)
same,growth inhibition,[15]; [17],100% (active)
same,growth inhibition,[15]; [18],100% (active)
same,growth inhibition,[15]; at 50.0 µM,37.5%
same,growth inhibition,[16]; at 1.2 µM,-29%
same,growth inhibition,[16]; at 3.7 µM,-38%
same,growth inhibition,[16]; at 11.0 µM,-25%
same,growth inhibition,[16]; at 33.0 µM,4%
same,growth inhibition,[16]; at 100.0 µM,57%
O=[N+]([O-])c1cc(S(=O)(=O)Nc2ccccc2)ccc1Cl,growth inhibition,[1]; at 1.2 µM,2%
same,growth inhibition,[1]; at 3.7 µM,6%
same,growth inhibition,[1]; at 11.0 µM,15%
same,growth inhibition,[1]; at 33.0 µM,89% (active)
same,growth inhibition,[1]; at 100.0 µM,98% (active)
same,growth inhibition,[2]; at 1.2 µM,-20%
same,growth inhibition,[2]; at 3.7 µM,-20%
same,growth inhibition,[2]; at 11.0 µM,0%
same,growth inhibition,[2]; at 33.0 µM,86% (active)
same,growth inhibition,[2]; at 100.0 µM,99% (active)
same,growth inhibition,[3]; at 1.2 µM,14%
same,growth inhibition,[3]; at 3.7 µM,6%
same,growth inhibition,[3]; at 11.0 µM,1%
same,growth inhibition,[3]; at 33.0 µM,20%
same,growth inhibition,[3]; at 100.0 µM,48%
same,growth inhibition,[4]; at 1.2 µM,15%
same,growth inhibition,[4]; at 3.7 µM,3%
same,growth inhibition,[4]; at 11.0 µM,30%
same,growth inhibition,[4]; at 33.0 µM,93% (active)
same,growth inhibition,[4]; at 100.0 µM,99% (active)
same,growth inhibition,[5]; at 1.2 µM,-7%
same,growth inhibition,[5]; at 3.7 µM,3%
same,growth inhibition,[5]; [17],34%
same,growth inhibition,[5]; at 11.0 µM,19%
same,growth inhibition,[5]; at 33.0 µM,90% (active)
same,growth inhibition,[5]; [18],99% (active)
same,growth inhibition,[5]; at 50.0 µM,88.5% (active)
same,growth inhibition,[5]; at 100.0 µM,97% (active)
same,growth inhibition,[6]; at 1.2 µM,-10%
same,growth inhibition,[6]; at 3.7 µM,-5%
same,growth inhibition,[6]; [17],42%
same,growth inhibition,[6]; at 11.0 µM,21%
same,growth inhibition,[6]; at 33.0 µM,91% (active)
same,growth inhibition,[6]; [18],99% (active)
same,growth inhibition,[6]; at 50.0 µM,90.5% (active)
same,growth inhibition,[6]; at 100.0 µM,99% (active)
same,growth inhibition,[7]; at 1.2 µM,-4%
same,growth inhibition,[7]; at 3.7 µM,-8%
same,growth inhibition,[7]; at 11.0 µM,2%
same,growth inhibition,[7]; at 33.0 µM,91% (active)
same,growth inhibition,[7]; at 100.0 µM,98% (active)
same,growth inhibition,[8]; [17],-26%
same,growth inhibition,[8]; [18],95% (active)
same,growth inhibition,[8]; at 50.0 µM,90.5% (active)
same,growth inhibition,[9]; at 1.2 µM,-8%
same,growth inhibition,[9]; at 3.7 µM,-1%
same,growth inhibition,[9]; at 11.0 µM,35%
same,growth inhibition,[9]; at 33.0 µM,93% (active)
same,growth inhibition,[9]; at 100.0 µM,98% (active)
same,growth inhibition,[11]; at 1.2 µM,11%
same,growth inhibition,[11]; at 3.7 µM,19%
same,growth inhibition,[11]; [17],-20%
same,growth inhibition,[11]; at 11.0 µM,45%
same,growth inhibition,[11]; at 33.0 µM,91% (active)
same,growth inhibition,[11]; [18],96% (active)
same,growth inhibition,[11]; at 50.0 µM,86.2% (active)
same,growth inhibition,[11]; at 100.0 µM,99% (active)
same,growth inhibition,[12]; at 1.2 µM,-26%
same,growth inhibition,[12]; at 3.7 µM,-6%
same,growth inhibition,[12]; at 11.0 µM,4%
same,growth inhibition,[12]; at 33.0 µM,90% (active)
same,growth inhibition,[12]; at 100.0 µM,99% (active)
same,growth inhibition,[13]; at 1.2 µM,-34%
same,growth inhibition,[13]; at 3.7 µM,-20%
same,growth inhibition,[13]; at 11.0 µM,13%
same,growth inhibition,[13]; at 33.0 µM,89% (active)
same,growth inhibition,[13]; at 100.0 µM,98% (active)
same,growth inhibition,[14]; at 1.2 µM,4%
same,growth inhibition,[14]; at 3.7 µM,-3%
same,growth inhibition,[14]; at 11.0 µM,33%
same,growth inhibition,[14]; at 33.0 µM,89% (active)
same,growth inhibition,[14]; at 100.0 µM,98% (active)
same,growth inhibition,[15]; [17],35%
same,growth inhibition,[15]; [18],100% (active)
same,growth inhibition,[15]; at 50.0 µM,86.8% (active)
same,growth inhibition,[16]; at 1.2 µM,1%
same,growth inhibition,[16]; at 3.7 µM,9%
same,growth inhibition,[16]; at 11.0 µM,27%
same,growth inhibition,[16]; at 33.0 µM,94% (active)
same,growth inhibition,[16]; at 100.0 µM,99% (active)

# Source: PubChem BioAssay (NCI)
